# Test results published in the supplement of paper PMC8728848.
# This is one part of a sample in which the strongest signals are shown more often than they occur.
# Assays:
# Experiment in all cases: glycan array binding signal (z-score within array); higher = stronger binding
# Conditions in all cases: glycan notation: IUPAC condensed, linker removed
# [1] = biological target: GalNAc(b1-3)Gal(a1-4)Gal(b1-4)GlcNAc
# Method in brief: (§1)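 The Consortium for Functional Glycomics database supplied 3228 glycan arrays, of which those lacking an available protein sequence were dropped. The binding signal, a within-array Z-score, was averaged across arrays of the same protein sequence and across linkers. Negative scores can be read as non-binding.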
# [2] = biological target: GalNAc(b1-3)Gal(a1-4)Gal(b1-4)GlcNAc(b1-3)Gal(b1-4)Glc
# Method in brief: as §1
# GalNAc6S(b1-4)GlcNAc = biological target: GalNAc6S(b1-4)GlcNAc
# Method in brief: as §1
# [3] = biological target: GlcNAc(a1-4)Gal(b1-4)GlcNAc
# Method in brief: as §1
# [4] = biological target: GlcNAc(b1-2)[GlcNAc(b1-4)]Man(a1-3)[GlcNAc(b1-4)][GlcNAc(b1-2)Man(a1-6)]Man(b1-4)GlcNAc(b1-4)GlcNAc
# Method in brief: as §1
# [5] = biological target: GlcNAc(b1-3)Gal(b1-4)GlcNAc(b1-3)Gal(b1-4)GlcNAc(b1-2)[GlcNAc(b1-3)Gal(b1-4)GlcNAc(b1-3)Gal(b1-4)GlcNAc(b1-6)]Man(a1-6)[GlcNAc(b1-3)Gal(b1-4)GlcNAc(b1-3)Gal(b1-4)GlcNAc(b1-2)Man(a1-3)]Man(b1-4)GlcNAc(b1-4)[Fuc(a1-6)]GlcNAc
# Method in brief: as §1
# [6] = biological target: GlcNAc(b1-3)Gal(b1-4)GlcNAc(b1-3)Gal(b1-4)GlcNAc(b1-3)Gal(b1-4)GlcNAc(b1-2)Man(a1-3)[GlcNAc(b1-3)Gal(b1-4)GlcNAc(b1-3)Gal(b1-4)GlcNAc(b1-3)Gal(b1-4)GlcNAc(b1-2)Man(a1-6)]Man(b1-4)GlcNAc(b1-4)[Fuc(a1-6)]GlcNAc
# Method in brief: as §1
# [7] = biological target: GlcNAc(b1-3)Gal(b1-4)GlcNAc(b1-3)Gal(b1-4)GlcNAc(b1-3)Gal(b1-4)GlcNAc(b1-3)Gal(b1-4)GlcNAc(b1-2)Man(a1-3)[GlcNAc(b1-3)Gal(b1-4)GlcNAc(b1-3)Gal(b1-4)GlcNAc(b1-3)Gal(b1-4)GlcNAc(b1-3)Gal(b1-4)GlcNAc(b1-2)Man(a1-6)]Man(b1-4)GlcNAc(b1-4)[Fuc(a1-6)]GlcNAc
# Method in brief: as §1
# [8] = biological target: GlcNAc(b1-3)Gal(b1-4)GlcNAc(b1-6)[Gal(b1-3)]GalNAc
# Method in brief: as §1
# GlcNAc(b1-3)GalNAc = biological target: GlcNAc(b1-3)GalNAc
# Method in brief: as §1
# GlcNAc(b1-6)GalNAc = biological target: GlcNAc(b1-6)GalNAc
# Method in brief: as §1
# Kdn(a2-3)Gal(b1-4)GlcNAc = biological target: Kdn(a2-3)Gal(b1-4)GlcNAc
# Method in brief: as §1
# [9] = biological target: Man(a1-2)Man(a1-3)[Man(a1-2)Man(a1-6)]Man
# Method in brief: as §1
# [10] = biological target: Neu5Ac(a2-3)Gal(b1-3)GalNAc(b1-4)[Neu5Ac(a2-8)Neu5Ac(a2-3)]Gal(b1-4)Glc
# Method in brief: as §1
# [11] = biological target: Neu5Ac(a2-3)Gal(b1-3)GlcNAc(b1-6)GalNAc
# Method in brief: as §1
# [12] = biological target: Neu5Ac(a2-3)Gal(b1-4)GlcNAc(b1-3)Gal(b1-4)GlcNAc(b1-2)Man(a1-3)[Neu5Ac(a2-3)Gal(b1-4)GlcNAc(b1-3)Gal(b1-4)GlcNAc(b1-2)Man(a1-6)]Man(b1-4)GlcNAc(b1-4)GlcNAc
# Method in brief: as §1
# [13] = biological target: Neu5Ac(a2-3)Gal(b1-4)GlcNAc(b1-3)Gal(b1-4)GlcNAc(b1-6)[Gal(b1-3)]GalNAc
# Method in brief: as §1
# [14] = biological target: Neu5Ac(a2-3)Gal(b1-4)GlcNAc(b1-6)GalNAc
# Method in brief: as §1
# [15] = biological target: Neu5Ac(a2-3)Gal(b1-4)GlcNAc(b1-6)[Gal(b1-3)]GalNAc
# Method in brief: as §1
# [16] = biological target: Neu5Ac(a2-3)Gal(b1-4)[Fuc(a1-3)]GlcNAc6S
# Method in brief: as §1
# Neu5Ac(a2-3)GalNAc = biological target: Neu5Ac(a2-3)GalNAc
# Method in brief: as §1
# [17] = biological target: Neu5Ac(a2-6)Gal(b1-4)GlcNAc(b1-2)Man
# Method in brief: as §1
# [18] = biological target: Neu5Ac(a2-6)Gal(b1-4)GlcNAc(b1-2)Man(a1-3)[GlcNAc(b1-2)Man(a1-6)]Man(b1-4)GlcNAc(b1-4)GlcNAc
# Method in brief: as §1
# [19] = biological target: Neu5Ac(a2-6)Gal(b1-4)GlcNAc(b1-2)Man(a1-6)[GlcNAc(b1-2)Man(a1-3)]Man(b1-4)GlcNAc(b1-4)GlcNAc
# Method in brief: as §1
# [20] = biological target: Neu5Ac(a2-8)Neu5Ac(a2-3)[Gal(b1-3)GalNAc(b1-4)]Gal(b1-4)Glc
# Method in brief: as §1
# [21] = biological target: Neu5Gc(a2-3)Gal(b1-3)GlcNAc
# Method in brief: as §1
# [22] = biological target: Neu5Gc(a2-8)Neu5Gc(a2-3)Gal(b1-4)GlcNAc
# Method in brief: as §1
# [23] = biological target: Neu5Gc(a2-8)Neu5Gc(a2-6)Gal(b1-4)GlcNAc
# Method in brief: as §1
binder,measurement,setting,value
DC-ASGPR L+GEE (Homo sapiens) (protein) MTRTYENFQYLENKVKVQGFKNGPLPLQSLLQRLRSGPCHLLLSLGLGLLLLVIICVVGFQNSKFQRDLVTLRTDFSNFTSNTVAEIQALTSQGSSLEETIASLKAEVEGFKQERQAGVSELQEHTTQKAHLGHCPHCPSVCVPVHSEMLLRVQQLVQDLKKLTCQVATLNNNGEEASTEGTCCPVNWVEHQDSCYWFSHSGMSWAEAEKYCQLKNAHLVVINSREEQNFVQKYLGSAYTWMGLSDPEGAWKWVDGTDYATGFQNWKPGQPDDWQGHGLGGGEDCAHFHPDGRWNDDVCQRPYHWVCEAGLGQTSQESH,glycan array binding signal (z-score),[1],4.33
same,glycan array binding signal (z-score),[2],4.06
same,glycan array binding signal (z-score),GalNAc6S(b1-4)GlcNAc,1.11
same,glycan array binding signal (z-score),[3],-0.367
same,glycan array binding signal (z-score),[4],-0.37
same,glycan array binding signal (z-score),[5],0.194
same,glycan array binding signal (z-score),[6],-0.283
same,glycan array binding signal (z-score),[7],0.512
same,glycan array binding signal (z-score),[8],-0.411
same,glycan array binding signal (z-score),GlcNAc(b1-3)GalNAc,-0.439
same,glycan array binding signal (z-score),GlcNAc(b1-6)GalNAc,3.71
same,glycan array binding signal (z-score),Kdn(a2-3)Gal(b1-4)GlcNAc,-0.074
same,glycan array binding signal (z-score),[9],-0.348
same,glycan array binding signal (z-score),[10],-0.319
same,glycan array binding signal (z-score),[11],6.64
same,glycan array binding signal (z-score),[12],-0.164
same,glycan array binding signal (z-score),[13],-0.553
same,glycan array binding signal (z-score),[14],3
same,glycan array binding signal (z-score),[15],-0.019
same,glycan array binding signal (z-score),[16],-0.418
same,glycan array binding signal (z-score),Neu5Ac(a2-3)GalNAc,-0.223
same,glycan array binding signal (z-score),[17],0.432
same,glycan array binding signal (z-score),[18],-0.362
same,glycan array binding signal (z-score),[19],-0.328
same,glycan array binding signal (z-score),[20],0.544
same,glycan array binding signal (z-score),[21],-0.017
same,glycan array binding signal (z-score),[22],-0.146
same,glycan array binding signal (z-score),[23],-0.204
